Screening data from PubChem BioAssay.
Sampled rows, rich in hits. Any-hit rate of the full collection: about 2%.
APOBEC3G inh – APOBEC3G DNA deaminase inhibitors, primary screen, biochemical, fluorescence, single-stranded DNA substrate, uHTS; DNA dC->dU-editing enzyme APOBEC-3G (Homo sapiens), Q9HC16; recombinant A3G, ssDNA deamination FAM/TAMRA fluorescence; inhibition, % at 20 µM; actives 0.28% (n = 330,000);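 active = inhibition of at least 40% at 20 µM, with no more than 30% in the related APOBEC3A deaminase screen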;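 note: plate controls were DMSO wells with A3G for no effect and wells lacking A3G enzyme for full effect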
NALP1 yeast inh – NALP1 inflammasome inhibitors in reconstituted yeast, colorimetric, S. cerevisiae, triplicate retest; actives 0.61% (n = 280,000); inhibition, % at 10 µM; AID 2071, 2009; S. cerevisiae NALP1/ASC/caspase-1 growth, X-gal OD620, 72 h; in the data active = inhibition mostly above about 24%, no sharp cut-off; inactive = mostly below about 32%
Fh CTSL1 inh – Fasciola hepatica cathepsin L1 inhibitors, primary screen, counter-screen for PFM18AAP inhibitor project, biochemical, QFRET, fluorogenic peptide substrate | inhibition, % at 5.96 µM | recombinant F. hepatica cathepsin L1, Z-Leu-Arg-MCA fluorescence | actives 0.49% (n = 300,000);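 active = inhibition above the mean of all tested compounds plus 3 SD, set per screening campaign, cut at about 17% in these data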;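 note: 0% = plate median of test compound wells and 100% = 1 µM Z-Phe-Ala-diazomethylketone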
A3A deaminase – APOBEC3A ssDNA deaminase inhibitors, primary screen, selectivity assay for APOBEC3G inhibitor project, biochemical, FAM/TAMRA oligo cleavage fluorescence. actives 0.41% (n = 330,000). inhibition, % at 20 µM. recombinant A3A, FAM/TAMRA ssDNA deamination fluorescence. AID 493011, 2011;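 active = at least 40% inhibition at 20 µM here, with at most 30% in a related deaminase screen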;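 note: plate controls were A3A with DMSO for no effect and wells lacking A3A enzyme for full effect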
HGIII-sPLA2 inh – human group III sPLA2 inhibitors, primary screen, biochemical, QFRET, BODIPY PC-A2 liposome substrate. QFRET BODIPY PC-A2 liposome hydrolysis, fluorescence. inhibition, % at 12.2 µM. actives 0.56% (n = 370,000). AID 743126, 2013;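 active = inhibition above mean plus 3 SD of compounds lying within the high and low control bounds, cut at about 19% in these data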;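 note: 0% = median of test compound wells and 100% = no enzyme DMSO wells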
Target sequence (Q9NZ20 whole entry, looked up): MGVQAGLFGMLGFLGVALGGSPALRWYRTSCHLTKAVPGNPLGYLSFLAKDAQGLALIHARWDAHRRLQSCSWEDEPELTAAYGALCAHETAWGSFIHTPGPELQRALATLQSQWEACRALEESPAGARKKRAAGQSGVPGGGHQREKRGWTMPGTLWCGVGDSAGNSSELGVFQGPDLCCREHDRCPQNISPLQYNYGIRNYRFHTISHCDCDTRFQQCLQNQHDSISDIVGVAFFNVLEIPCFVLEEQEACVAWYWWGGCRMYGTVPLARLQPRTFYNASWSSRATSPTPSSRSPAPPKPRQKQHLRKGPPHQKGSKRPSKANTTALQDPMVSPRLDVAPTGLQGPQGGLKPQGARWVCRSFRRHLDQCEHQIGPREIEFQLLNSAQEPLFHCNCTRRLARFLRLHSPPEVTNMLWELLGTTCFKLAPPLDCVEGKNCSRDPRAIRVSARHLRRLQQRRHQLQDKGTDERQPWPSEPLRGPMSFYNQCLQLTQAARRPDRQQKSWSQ
sPLA2 confirm – human group III sPLA2 inhibitors, confirmation, biochemical, QFRET, triplicate; actives 34% (n = 2,000); recombinant hGIII-sPLA2, BODIPY PC-A2 QFRET fluorescence; inhibition, % at 12.2 µM; shares compounds with HGIII-sPLA2 inh;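 active = mean inhibition across triplicates above the hit cutoff set in the earlier primary screen, cut at about 19% in these data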;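 note: 0% = enzyme with DMSO and 100% = DMSO wells lacking enzyme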
BODIPY interf – 535nm fluorescence optical interference, confirmation, artefact control for HGIII-sPLA2 inhibitor project, biochemical, QFRET. shares compounds with HGIII-sPLA2 inh. inhibition, % at 12.2 µM. BODIPY FL product fluorescence interference. actives 8.5% (n = 2,000);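 active = average inhibition above the solvent-only control mean plus 3 SD, cut at about 6% in these data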;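 note: 0% = DMSO with substrate plus product and 100% = DMSO with substrate alone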
BODIPY interf DR – 535nm fluorescence optical interference, dose response, artefact control for HGIII-sPLA2 inhibitor project, biochemical, QFRET; shares compounds with HGIII-sPLA2 inh; BODIPY FL product fluorescence interference, cell-free; IC50, µM; 240 tested, under 10 active;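 active = IC50 at or below 10 µM; inactive = IC50 above 10 µM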
* = called active by the depositor; x = no result given.

SMILES	APOBEC3G inh	NALP1 yeast inh	Fh CTSL1 inh	A3A deaminase	HGIII-sPLA2 inh	sPLA2 confirm	BODIPY interf	others
O=C(CCCNC(=O)c1ccc(Cl)cc1)Nc1ccccc1F	-8.7	-21.3	0.8	-3.0	20.8*	-3.4	-4.5
O=C(COC(=O)c1cc(=O)c2ccccc2o1)Nc1ccc2ccccc2c1	-4.1	28.2	0.7	1.2	22.1*	1.9	-3.0
C=CCn1c(SCc2c(Cl)cccc2Cl)nnc1-c1cccc(C)c1	x	x	x	x	-6.5	x	x
COc1ccc(NC2CCCN(Cc3cccc4cnccc34)C2)cc1OC (centres undefined)	0.5	-52.2	-3.1	-1.5	2.7	x	x
Cc1[nH]c(N=Nc2ccccc2)nc1N=Nc1ccccc1	2.3	-11.2	4.0	3.5	24.9*	16.6	9.0*
N#CCC[C@H]1CC[C@]2(CCCN(S(=O)(=O)c3ccccc3)C2)O1	x	x	x	x	19.5*	1.5	-6.2
Cc1ccc(S(=O)(=O)N2c3ccccc3-c3c(ssc3=S)C2(C)C)cc1	-1.0	43.9	-1.1	2.3	27.8*	24.2*	4.7
O=S(=O)(c1ccccc1Br)N(Cc1cn(Cc2ccccc2)nn1)C1CC1	x	x	x	x	0.5	x	x
CCOc1ccc(-n2c(SCC(=O)Nc3ccc4cn[nH]c4c3)nnc2-c2ccc(C(C)(C)C)cc2)cc1	x	x	x	x	-1.9	x	x
COc1ccc(OC)c(S(=O)(=O)N2CCC(C(=O)NCC3COCCO3)CC2)c1 (centres undefined)	x	x	x	x	-3.7	x	x
O=C(/C=C/c1cccs1)c1ccc([N+](=O)[O-])cc1	-6.8	42.8*	-0.2	-5.5	21.1*	4.3	-2.4
CC(C)(C)c1ccc(CNc2nc(-c3ccccn3)nnc2-c2ccccc2)cc1	x	x	x	x	39.5*	8.5	-36.0
CCCCCCCCN1C(=O)[C@@H](CC(=O)NCC23CC4CC(CC(C4)C2)C3)C[C@@]2(C(=O)OC)C1=C[C@H](C(C)(C)C)O[C@@H]2C	x	x	x	x	20.6*	-17.5	-15.8
Cc1ccc(/C=N/n2c(C3CCCCC3)n[nH]c2=S)s1	-4.9	18.9	1.4	-5.1	22.0*	15.9	1.9
S=C(NCCc1ccccc1)N/N=C/c1cccs1	1.7	x	2.5	-4.3	20.0*	20.3*	-0.7
CC(C)N=C1NN=C(c2cccs2)C(CC(=O)O)S1 (centres undefined)	-3.7	3.7	0.0	-11.6	20.1*	0.5	-5.2
CCS(=O)(=O)c1ccc2oc(Nc3cc(C)cc(C)c3)nc2c1	-8.2	1.0	-1.2	2.3	-27.2	x	x
Cc1[nH]c2ccccc2c1N=Nc1ccc(F)cc1	-8.0	7.9	-2.5	-0.3	4.7	x	x
COC(=O)[C@]1(CNC(=O)Nc2ccc(C)c(Cl)c2)CC(=O)N(C)[C@@H]1c1ccccc1	x	x	x	x	-14.6	x	x
CCCCC(=O)NC(c1ccco1)c1cc(Cl)c2cccnc2c1O (centres undefined)	0.6	-3.8	-1.2	4.2	22.6*	18.9	-6.9
COC(=O)c1cc2c(c3c4cc(OC)ccc4n(S(=O)(=O)c4ccc(F)cc4)c13)C(=O)N(CC(C)C)C2	x	x	x	x	2.3	x	x
C=C(C)c1cccc(C(C)(C)NC(=O)Nc2ccccc2OCC)c1	-4.7	27.6	-1.5	-0.2	20.9*	-0.2	-6.6
CC(C)[C@H](NC(=O)c1ccccc1F)C(=O)NCCc1ccccc1	2.3	16.2	16.3	21.6	4.7	x	x
